Data reported in PubChem BioAssay AID651718 (The Scripps Research Institute Molecular Screening Center, 2012).
Among all 360,000 compounds or so, about 2,700 (0.75%) were called active. Rule as the data show it: active = inhibition above about 4.5%; inactive = the rest. Shown is part of a subset that was picked to be rich in actives.

Test system: Methionine sulfoxide reductase A (Bos taurus)
Assay: bovine MsrA enzyme inhibitors, primary screen, biochemical, absorbance, HTS (AID 651718);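 also: 0% = vehicle wells with enzyme and 100% = reference inhibitor wells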
Conditions: purified bovine MsrA, absorbance read-out; at 15.5 µM; stronger effect = higher value

| Structure (SMILES) | inhibition |
| --- | --- |
| Cc1cccc(CN2CCN(C3CN(Cc4cn(Cc5cc(C)cc(C)c5)nn4)S(=O)(=O)C3)CC2)c1 (stereo not given) | -0.09% (inactive) |
| COc1ccc(/C=C2\SC(=N)N(c3ccc(F)cc3)C2=O)cc1 | -0.72% (inactive) |
| Nc1nnnn1/N=C/c1cccc(Br)c1 | 0.5% (inactive) |
| CC1(C(=O)N/N=C/c2cc3c(cc2Br)OCO3)CC1(Br)Br (stereo not given) | 2.89% (inactive) |
| CC(=O)N1N=C(c2ccncc2)OC1(Cc1ccccc1)Cc1ccccc1 | 11.8% (active) |
| CCn1cnc2scc(-c3ccc(C)c(C)c3)c2c1=O | 0.83% (inactive) |
| Clc1cccc(-c2nc3nc4ccccc4nc3n2Cc2ccco2)c1 | 4.87% (active) |
| Cc1c(C=O)c2ccccn2c1C(=O)c1ccncc1 | 4.76% (active) |
| COc1ccc(/C=C(\NC(=O)c2ccccc2)C(=O)NCCN2CCOCC2)cc1OC | 2.05% (inactive) |
| COc1ccc(CCNC(=S)NC(=O)/C=C/c2ccc(C)cc2)cc1OC | 0.54% (inactive) |
| O=C(Oc1c(-c2ccco2)oc2ccccc2c1=O)c1cccnc1 | 5.77% (active) |
| CN1C(=O)C(Br)(Br)CC1c1cccnc1 (stereo not given) | 1.57% (inactive) |
| CN1CCN(CC(=O)C23CC4CC(CC(C4)C2)C3)CC1 | -0.74% (inactive) |
| O=C(CC(=O)c1cccnc1)c1ccccc1 | 2.87% (inactive) |
| COC(=O)C1=C(C)N(Cc2ccccc2C(F)(F)F)C(=NCC2CC2)NC1c1cccc(Cl)c1 (stereo not given) | -2.13% (inactive) |
| CC1CCCCN1S(=O)(=O)c1ccc(C(=O)Nc2nnc(-c3cccs3)o2)cc1 (stereo not given) | 4.79% (active) |
| O=C1/C(=C\Nc2ccccc2)CCN1c1ncccn1 | 5.03% (active) |
| Cc1cc(=O)oc2c3c(cc(OCC(=O)NCc4ccccn4)c12)OC(C)(C)CC3 | 2.4% (inactive) |
| CCN(C(=O)CSc1nnc(-c2ccncc2)o1)c1ccccc1 | -1.04% (inactive) |
| CCc1nnc(NC(=O)/C=C/c2ccc(C)o2)s1 | 5.52% (active) |
| COC(=O)c1ccc(OC(=O)c2cnccn2)cc1 | 0.63% (inactive) |
| C/C(=N\OCC(=O)Nc1ccc(Br)cc1)c1cccs1 | 0% (inactive) |

| Structure (SMILES) | inhibition |
| --- | --- |
| N/C(=N\OS(=O)(=O)c1cccc([N+](=O)[O-])c1)c1ccncc1 | -0.51% (inactive) |
| CC(=O)c1ccc(S(=O)(=O)N2CCN(c3nc4c(C)c(C)ccc4cc3C#N)CC2)cc1 | 0.77% (inactive) |
| CCOc1cc(/C=C2\C(=N)N3N=C(C)SC3=NC2=O)ccc1OCCOc1ccccc1 | -1.53% (inactive) |
| COc1ccccc1C(=O)N/C(=C/c1ccc2c(c1)OCO2)C(=O)Nc1cccc(C(=O)O)c1 | 5.04% (active) |
| O=[N+]([O-])c1ccc(N=NNc2ccc([N+](=O)[O-])cc2)cc1 | 0.99% (inactive) |
| CC(=O)C1=C(C)NC(C)=C(C(C)=O)C1c1cn(-c2ccccc2)nc1-c1cccs1 | 1.65% (inactive) |
| Cc1c(C(=O)OCC(=O)N2CCCC2=O)oc2ccccc12 | -1.01% (inactive) |
| Cc1ccc(OCCCC(=O)Nc2ccc(S(=O)(=O)Nc3cc(C)nc(C)n3)cc2)cc1 | 0.56% (inactive) |
| NCCCCCC(=O)N/N=C/c1ccc2nccnc2c1 | 4.64% (active) |
| CCOC(=O)c1c(C(C#N)C#N)cc(C)nc1C | 5.28% (active) |
| CC1(C)CC(=O)C/C(=N\NC(=O)c2cccs2)C1 | 0.04% (inactive) |
| CCOC(=O)C(=Cc1ccccc1)C(=O)c1ccccc1 | 0.49% (inactive) |
| CC(=O)C1=C(C)N(Cc2ccccc2)C(=S)NC1c1cccc(Br)c1 (stereo not given) | 0.33% (inactive) |
| Nc1ncnc2c1ncn2[C@@H]1O[C@H](C(=O)N[C@@H](CCc2ccccc2)C(=O)NCC(=O)N2CCOCC2)[C@@H](O)[C@H]1O | -0.08% (inactive) |
| Nc1[nH]c(C(=O)c2ccccc2)c(-c2ccc(Cl)cc2Cl)c1C(=O)c1ccccc1 | -0.16% (inactive) |
| C[C@@H]1CN([C@H](C)CO)C(=O)CCCn2cc(nn2)CO[C@H]1CN(C)C(=O)Nc1ccc(N2CCCCC2)cc1 | 0.88% (inactive) |
| COc1ccc(-c2ccccc2C2Cc3nnccc3CN2C(=O)Nc2ccccc2)cc1 (stereo not given) | 2.13% (inactive) |
| Cc1cc2c(C)nc(N/N=C/c3ccccc3)nc2o1 | 3.05% (inactive) |
| COc1ccccc1C1=CC(=O)C[C@H](c2ccc(F)cc2)C1 | 1.16% (inactive) |
| Cc1ccc(N2C(=O)C3C4C=CC(CC4)C3C2=O)cc1Br (stereo not given) | -0.75% (inactive) |
| Cc1ccccc1C(=O)N[C@H](C(=O)N1CCC[C@H]1C(=O)NCc1ccccc1)C(C)C | 0.08% (inactive) |
| CCOc1cc(/C=N/NC(=O)c2ccncc2)cc(Br)c1O | 2.43% (inactive) |

| Structure (SMILES) | inhibition |
| --- | --- |
| Cc1ccc(N)cc1CN1CCN(c2ncc(Cc3ccccc3)cn2)CC1 | -0.75% (inactive) |
| COCc1[nH]nc2c1C(c1ccccc1)N(c1ccccc1)C2=O (stereo not given) | 2.45% (inactive) |
| CN1/C(=C\C=C2\N=C(c3ccc(F)cc3)OC2=O)C(C)(C)c2ccccc21 | 0.34% (inactive) |
| Nc1nc2c(ncn2[C@@H]2O[C@H](C(=O)N[C@@H](Cc3ccccc3)C(=O)NCc3ccccc3)[C@@H](O)[C@H]2O)c(=O)[nH]1 | -0.25% (inactive) |
| CCOC(=O)C1CSCCS(=O)(=O)N1Cc1ccc(Cl)cc1 (stereo not given) | -0.33% (inactive) |
| COc1cccc(-c2ccc(SCC(=O)N3CCN(c4ccccc4)CC3)nn2)c1 | -0.38% (inactive) |
| COc1ccc(CCNC(=O)CCc2ccccc2O)cc1OC | -1.41% (inactive) |
| COC(=O)[C@]12C[C@H](CC(=O)NCCC(C)C)C(=O)N(CCc3ccc(OC)c(OC)c3)C1=C[C@H](C(C)(C)C)O[C@@H]2C | -0.48% (inactive) |
| COc1ccccc1-c1n[nH]c2c1[C@H](C)CC[C@H]2C(C)C | 12.6% (active) |
| O=c1[nH]c2ccc(S(=O)(=O)N3CCCC3)cc2[nH]1 | -0.78% (inactive) |
| CCOC(=O)CNC(=O)N(C)[C@H]1C[C@H]2c3[nH]c4c(-c5ccc6c(c5)OCO6)cccc4c3CCN2C(=O)[C@H]1[C@H](C)O | 0.91% (inactive) |
| CCCCNC(=O)C(C)N(CCN(C)C)C(=O)CCCCCN1C(=O)NC(c2ccc(Cl)cc2)C(C(=O)OCc2ccccc2)=C1C (stereo not given) | 1.77% (inactive) |
| CCn1ncc(Br)c1C(=O)Nc1cc(C)ccc1F | 0.75% (inactive) |
| Cc1cc(C)c(S(=O)(=O)NCC(c2ccc3c(c2)OCO3)N2CCOCC2)c(C)c1 (stereo not given) | -0.85% (inactive) |
| Nc1nnnn1/N=C/c1cccs1 | 0.3% (inactive) |
| COC(=O)Cc1nnn2c1[C@H](C)[C@@H](OC)c1cc(Br)ccc1-2 | 0.56% (inactive) |
| O=C(NCc1ccccc1)[C@@H]1CCCN1C(=O)[C@H]1CCCN1C(=O)c1cccc(Cl)c1 | -0.24% (inactive) |
| O=C(N/N=C/c1ccco1)c1ccc(C(=O)N/N=C/c2ccco2)o1 | 10% (active) |
| O=C1N=C(N2CCOCC2)S/C1=C\C=C/c1ccccc1 | 3.23% (inactive) |
| COc1ccccc1-c1ccc([C@@H]2C[C@H]3[C@H](CON3C)CN2S(=O)(=O)c2cc(Cl)cc(Cl)c2)cc1 | -0.24% (inactive) |
| C=CCN=C1NC(c2cccc(C(F)(F)F)c2)C(C(=O)OC)=C(C)N1C (stereo not given) | -0.08% (inactive) |
| Nc1nnnn1CC(=O)N/N=C/c1ccc(-c2cccc(Cl)c2)o1 | 5.41% (active) |

| Structure (SMILES) | inhibition |
| --- | --- |
| COc1ccc(S(=O)(=O)N(C)CC(=O)N2CCCC2)cc1Cl | -0.26% (inactive) |
| O=C1N/C(=N\N=C\c2ccco2)SC1Cc1ccc(F)cc1 (stereo not given) | 2.66% (inactive) |
| CSc1nc(N(C)NC(=O)c2cccc(C)c2)c2ccccc2n1 | 0.74% (inactive) |
| Cc1c(C)n2c(SCC(=O)N3CCCC3)nnc2[nH]c1=O | -0.57% (inactive) |
| O=C(Cn1nnc(-c2ccccc2)n1)N/N=C/c1ccc(-c2ccc(Cl)cc2)o1 | 1.47% (inactive) |
| CC(=O)Nc1ccc(/C=N/NC(=O)c2cccs2)cc1 | 5.38% (active) |
| COc1cc2cc(C(=O)N/N=C/c3cccc(OC)c3OC)[nH]c2cc1OC | 5.39% (active) |
| CCC1SC2=NCCN2C1(O)c1ccc(Cl)cc1 (stereo not given) | -0.53% (inactive) |
| COc1ccc(C2=CN(Cc3ccccc3)C(c3ccc(OC)cc3)CC2=O)cc1 (stereo not given) | -0.65% (inactive) |
| CC(C)CC(CCc1ccccc1)OS(N)(=O)=O (stereo not given) | 0.27% (inactive) |
| CC(=O)C1=C(C)N(Cc2ccc(Cl)cc2)C(=S)NC1c1ccc(F)cc1 (stereo not given) | 0.08% (inactive) |
| COC(=O)[C@]12C[C@H](CC(=O)NCc3ccc(C)o3)C(=O)N(CCC3=CCCCC3)C1=C[C@H](C(C)(C)C)O[C@@H]2C | -0.16% (inactive) |
| C=CCNC(=S)N/N=C/c1ccc(C)s1 | 4.91% (active) |
| CCCCCCCCN1C(=O)[C@@H](CC(=O)NCc2ccc(C)o2)C[C@@]2(C(=O)OC)C1=C[C@H](C(C)(C)C)O[C@@H]2C | -0.4% (inactive) |
| COc1cccc(C2/C(=C(/O)c3ccc(F)cc3)C(=O)C(=O)N2CCN(C)C)c1 (stereo not given) | 2.59% (inactive) |
| CCN(CC)C(=O)c1sc(NC(=O)c2ccco2)c(C#N)c1C | 4.94% (active) |
| CN(C)S(=O)(=O)c1cccc(NC(=S)N/N=C/C(=O)c2ccccc2)c1 | 1.15% (inactive) |
| N#Cc1cccc(C(=O)NCC2CCN(C(=O)C(=O)c3cc4ccccc4o3)CC2)c1 | 1.67% (inactive) |
| Cc1cc2c(nc1C)CCCN2C | 0.48% (inactive) |
